PubChem BioAssay (NCI)
Compounds without any hit were thinned out: in the full panel of roughly 83,000, 20% have a hit.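 Results are percent growth after 48 hours of single-concentration exposure. 100 means growth as in untreated cells, lower positive values show inhibition; negative values down to -100 show cell death.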 The source made the active and inactive calls. The calls were made as follows: active = growth percent below 10; inactive = the rest.

What was measured:
Assay in all cases: NCI-60 one-dose screen, 48 h (100 = growth as untreated, 0 = no growth, -100 = all killed)
Details in all cases: 10 µM unless noted
NCI-H23 lung = test system: NCI-H23 lung
NCI-H226 lung = test system: NCI-H226 lung
NCI-H322M lung = test system: NCI-H322M lung
HOP-62 NSCLC = test system: HOP-62 NSCLC
NCI-H460 lung = test system: NCI-H460 lung
HOP-92 NSCLC = test system: HOP-92 NSCLC
NCI-H522 lung = test system: NCI-H522 lung
786-0 renal = test system: 786-0 renal
COLO 205 colon = test system: COLO 205 colon
DU-145 prostate = test system: DU-145 prostate
K-562 leukemia = test system: K-562 leukemia
MALME-3M melanoma = test system: MALME-3M melanoma
MDA-MB-231 breast = test system: MDA-MB-231 breast
RXF 393 renal = test system: RXF 393 renal
SF-268 CNS = test system: SF-268 CNS
SF-295 CNS = test system: SF-295 CNS
SF-539 CNS = test system: SF-539 CNS
UACC-257 melanoma = test system: UACC-257 melanoma
M14 melanoma = test system: M14 melanoma
A549/ATCC NSCLC = test system: A549/ATCC NSCLC

Measured: growth

COc1ccc2c(c1)c(-c1nonc1-c1c[nH]c3ccc(Br)cc13)cn2C
inactive: NCI-H23 lung 55.6% | NCI-H226 lung 84.6% | NCI-H322M lung 55.8% | HOP-62 NSCLC 29.6% | NCI-H460 lung 23.7% | HOP-92 NSCLC 75.6% | NCI-H522 lung 11.3% | 786-0 renal 58.6% | COLO 205 colon 23.9% | DU-145 prostate 61.2% | K-562 leukemia 11.5% | MALME-3M melanoma 46.3% | MDA-MB-231 breast 43.4% | RXF 393 renal 67% | SF-268 CNS 48.3% | SF-295 CNS 40.2% | SF-539 CNS 56.6% | UACC-257 melanoma 64.7% | M14 melanoma 20.8%

O=C1c2cccnc2C(=O)c2c1c(C(=O)OCCCN1CCCCC1)c1ccccn21
active: NCI-H23 lung -48.5% | NCI-H226 lung -18.4% | NCI-H322M lung -18.1% | HOP-62 NSCLC -31.9% | NCI-H460 lung -63.3% | HOP-92 NSCLC -8.21% | NCI-H522 lung -80% | 786-0 renal -62.6% | COLO 205 colon -79% | DU-145 prostate -86.8% | K-562 leukemia -28.5% | MALME-3M melanoma -78.2% | MDA-MB-231 breast -8.94% | RXF 393 renal -64.2% | SF-268 CNS -15.3% | SF-295 CNS -13.9% | SF-539 CNS -9.46% | UACC-257 melanoma -38.4% | M14 melanoma -83.5%

Cc1c2ccccc2nc2c1ccc1cccnc12
inactive: NCI-H23 lung 74.5% | NCI-H226 lung 96.5% | NCI-H322M lung 101% | HOP-62 NSCLC 105% | NCI-H460 lung 73.8% | HOP-92 NSCLC 106% | NCI-H522 lung 63.5% | 786-0 renal 95.8% | COLO 205 colon 50.8% | DU-145 prostate 95.6% | K-562 leukemia 44.1% | MALME-3M melanoma 88.3% | MDA-MB-231 breast 103% | RXF 393 renal 108% | SF-268 CNS 99.8% | SF-295 CNS 89.3% | SF-539 CNS 100% | UACC-257 melanoma 72.3% | M14 melanoma 84.9%

CC(=O)c1c(Nc2ccc(F)c(F)c2F)[nH]c2c(F)cc(F)cc2c1=O
active: NCI-H23 lung -3.83% | NCI-H226 lung -15.6% | NCI-H322M lung 4.47% | HOP-62 NSCLC -21.5% | NCI-H460 lung 2.98% | HOP-92 NSCLC -18.8% | NCI-H522 lung -11.1% | COLO 205 colon -65% | K-562 leukemia 7.47% | MALME-3M melanoma -22.6% | MDA-MB-231 breast -1.7% | RXF 393 renal -4.56% | SF-295 CNS -35.3% | SF-539 CNS 1.53% | UACC-257 melanoma -18.4% | M14 melanoma 2.68%
inactive: 786-0 renal 12.1% | DU-145 prostate 18.1% | SF-268 CNS 17.9%

C[C@@H]1CC[C@@]2(OC1)O[C@H]1C[C@H]3[C@@H]4CC=C5C[C@@H](O[C@@H]6O[C@H](CO)[C@@H](O[C@@H]7O[C@@H](CO)[C@H](O)[C@H]7O)[C@H](O)[C@H]6O[C@@H]6O[C@@H](C)[C@H](O)[C@@H](O)[C@H]6O)CC[C@]5(C)[C@H]4CC[C@]3(C)[C@H]1[C@@H]2C
active: NCI-H23 lung -95.5% | NCI-H226 lung -51.8% | NCI-H322M lung -87.7% | HOP-62 NSCLC 6.56% | NCI-H460 lung -93.7% | HOP-92 NSCLC -67.2% | NCI-H522 lung -41.4% | A549/ATCC NSCLC -96.8% | 786-0 renal -89.6% | DU-145 prostate -95.2% | K-562 leukemia -1.01% | MALME-3M melanoma -91.6% | MDA-MB-231 breast -95.3% | RXF 393 renal -95% | SF-268 CNS -54.8% | SF-295 CNS -91.7% | SF-539 CNS -99.2% | UACC-257 melanoma -94% | M14 melanoma -92.6%

CCn1c2ccc(O)cc2c2c(C)c3c[n+](C(C)C)ccc3c(C)c21
active: NCI-H460 lung 9.02% | MALME-3M melanoma -6.64%
inactive: NCI-H23 lung 36.3% | NCI-H226 lung 66.8% | HOP-62 NSCLC 43% | HOP-92 NSCLC 51.2% | NCI-H522 lung 19.9% | A549/ATCC NSCLC 69.1% | 786-0 renal 56.1% | COLO 205 colon 13.1% | DU-145 prostate 29.6% | K-562 leukemia 41% | MDA-MB-231 breast 45.4% | RXF 393 renal 53.4% | SF-268 CNS 14% | SF-295 CNS 60.5% | SF-539 CNS 38.7% | UACC-257 melanoma 37% | M14 melanoma 36.5%

CCN(CC)c1ccc(/C=N\NC(=O)c2cccc(Nc3ccnc(C(F)(F)F)c3)c2)c(O)c1
inactive: NCI-H23 lung 39.5% | HOP-62 NSCLC 29.5% | HOP-92 NSCLC 20.6% | NCI-H522 lung 41.5% | A549/ATCC NSCLC 31.3% | DU-145 prostate 23.1% | K-562 leukemia 92.3% | MALME-3M melanoma 24.4% | MDA-MB-231 breast 13.6% | SF-268 CNS 10.3% | SF-295 CNS 16.8% | UACC-257 melanoma 27.3% | M14 melanoma 21.2%
active: NCI-H226 lung -3.12% | NCI-H460 lung 1.17% | 786-0 renal 5.84% | COLO 205 colon -0.627% | RXF 393 renal -1.92% | SF-539 CNS -38.9%

CCNC(=O)Oc1ccc(/C(=C(/C)Cc2ccc(OC)cc2)c2ccc(OCCN3CCCCCC3)cc2)cc1
active: K-562 leukemia 5.8%
inactive: NCI-H23 lung 75.9% | NCI-H226 lung 96.2% | HOP-62 NSCLC 84.4% | NCI-H460 lung 30.6% | HOP-92 NSCLC 40.8% | NCI-H522 lung 54.2% | A549/ATCC NSCLC 54.9% | 786-0 renal 72% | COLO 205 colon 28.7% | DU-145 prostate 92.2% | MALME-3M melanoma 109% | MDA-MB-231 breast 64.1% | RXF 393 renal 68.3% | SF-268 CNS 74.5% | SF-295 CNS 88.4% | SF-539 CNS 96.4% | UACC-257 melanoma 76.7% | M14 melanoma 68.3%
